A selection: hits, their analogues and other compounds. The true share with any hit is near 7.9%.
HCMV antiviral – inhibitors of human cytomegalovirus; 410,000 compounds, 4.5% hits; activity change, negative = inhibition, % at 57.5 µM; HFF cells, HCMV-luciferase reporter, 72 h; active compounds read low; in the data active means activity change below about -60%; inconclusive means no clear call, values can overlap the other calls; inactive means above about -39%
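Two compound doses tested in HFFs infected with HCMV-luciferase, MOI 1 PFU/cell, 72 h at 37C. Lysate luminescence read with OneGlo; data normalized against buffer-only and 10uM Salinomycin inhibitor controls.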
FMDV inh – blocks foot and mouth disease virus | AID 1159524 | FMDV antiviral cell-based qHTS | 410,000 compounds, 1.2% hits | Potency, µM (titrated, usually from 57.9 µM), usual class: inhibitors; calls by dose curve; tested in HEK293T cells; further: read-out not given here; nearly all actives have a fitted effect of over 45% in size
MARV entry inh – blocks Marburg virus binding to or entry into cells; AID 540276; Marburg virus pseudotyped entry inhibition, cell reporter; 300,000 compounds, 1.8% hits; Potency, µM (top dose mostly 37.8 µM), usual class: inhibitors; calls by dose curve; tested in HEK293 cells
LASV entry inh – Lassa virus entry inhibition. Lassa virus pseudotype entry inhibition, cell reporter. Potency, µM (series often up to 37.9 µM), actives largely listed as inhibitors. 300,000 compounds, 1.2% hits. AID 540256; calls by dose curve; tested in HEK293 cells; further: nearly all actives have a fitted effect of over 50% in size
HCV inh – inhibitors of hepatitis C virus infection; Huh7.5.1 HCVcc-Cre infection, luciferase reporter, 44 h; Potency, µM (top dose mostly 41.8 µM), actives largely listed as inhibitors; 340,000 compounds, 3.4% hits; active means well fitted inhibition curve with a large enough effect; inconclusive means small, poorly fitted or top-dose-only effect, or another doubt; inactive means no such curve, though single readings can be large or run the other way
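Whole-lifecycle infectious HCVcc-Cre system; cells 1,000/well, compound then virus (~0.5 moi) added 4 h after plating, 44 h culture. Luciferase read 15 sec following 15 min substrate incubation, room temp.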
Hits are given with their value; 0 = inactive; ? = inconclusive; - = not tested or not shown; + = active, no number.

SMILES	HCMV antiviral	FMDV inh	MARV entry inh	LASV entry inh	HCV inh
N#CCCn1cc(/C=C2\NC(=S)N(c3ccccc3)C2=O)c(-c2ccc(F)cc2)n1	-63	0	?	0	0
CC1CCCN(c2ccc(C(=O)NCc3cccs3)cn2)C1 (stereo not given)	0	-	0	10.3µM	?
Cc1ccc2nc(-c3cccs3)c(Nc3c(C)cccc3C)n2c1	0	?	7.1µM	0	-
CCOc1cc(/C=C(\C#N)C(=O)Nc2ccc(OC)cc2)ccc1OCc1cc(=O)n2nc(CC)sc2n1	0	0	0	0	-
O=C(NCC1OCCc2ccccc21)c1ccc(NC(=O)c2ccc(Cl)cc2)cc1 (stereo not given)	-82	0	0	?	4.5µM
Cc1cccc(C)c1NC(=O)C(c1ccccc1)N1CCN(C/C=C/c2ccccc2)CC1 (stereo not given)	0	0	-	-	-
CC(C)(C)c1ccc(-c2cc(-c3ccccc3O)[nH]n2)cc1	-95	0	?	?	?
CCc1ccc(-c2cc(C)no2)cc1S(=O)(=O)N1CCN(c2ccc(C(C)=O)cc2)CC1	?	?	?	?	6.3µM
Cc1ccccc1S(=O)(=O)N1[C@@H](c2ccc(Cl)cc2)C(C(=O)O)=CC[C@H]1c1ccc(Cl)cc1	0	0	-	-	?
COc1ccc(C(=O)C2CCCN(Cc3cccn3-c3cccnc3)C2)cc1OC (stereo not given)	?	?	0	0	0
Cc1nc(-c2ccc(C(=O)Nc3ccccc3F)cc2)cs1	-70	8.9µM	?	?	?
Cc1nnc(NCC=Cc2ccccc2)s1	0	0	-	-	-
Cc1cccc(NC(=O)N2CCN(Cc3ccc4c(c3)OCO4)CC2)c1C	-75	0	-	-	0
O=C(Nc1ccncc1)c1ccc2c(c1)OCCO2	0	0	0	0	?
O=C(c1ccccc1Cc1ccccc1)N1CCN(S(=O)(=O)c2ccc(F)cc2)CC1	0	0	0	0	0
COC(=O)c1sc2cccc(F)c2c1S(=O)(=O)NCc1ccc(F)cc1	0	0	-	0	-
Cc1cc(C)c2c(NC(=O)c3ccccc3Cl)c(C(=O)Nc3ccc(C)c(C)c3)sc2n1	0	0	?	0	-
O=C(NCCc1ccccc1)c1nn(-c2ccccc2F)nc1CO	0	0	0	0	-
Cc1cc2ccccc2n1-c1ccc(C(=O)N2CCC(C(=O)NCc3ccccc3Cl)CC2)s1	0	0	-	0	-
CC(C)C[C@@H](CN1CCCC1CN1C(=S)NC[C@@H]1Cc1ccccc1)N1C[C@H](Cc2ccc(O)cc2)N(CC2CCCCC2)C1=S (stereo not given in full)	-73	0	-	-	-
O=C(c1ccccc1)N1CCCOC1c1ccccc1 (stereo not given)	0	0	0	0	0
Cc1cc(Sc2nnc(N)s2)c2ccccc2n1	-108	14µM	-	-	?
COCCNC(=O)c1cc2oc3ccccc3c2n1C	0	0	0	0	13µM
COc1ccc(COc2cc(-c3cccc(OC)c3)nc3ccc(NC(=O)c4cccnc4)cc23)cc1	0	0	0	15µM	?
O=C(CN1C(=O)CCSc2ccc(S(=O)(=O)N3CCCC3)cc21)Nc1cccc(Cl)c1	0	0	-	0	-
SMILES	HCMV antiviral	FMDV inh	MARV entry inh	LASV entry inh	HCV inh
Cc1csc(=O)n1CCC(=O)OCC(=O)c1c(N)n(CC(C)C)c(=O)n(C)c1=O	?	?	?	0	?
O=C(Nc1ccc([N+](=O)[O-])cc1)c1ccc(S(=O)(=O)N2CCCC2)cc1	0	0	0	?	0
Cc1ccc(C2=NC3(CCCC3)N=C2SCC(=O)Nc2ccc3c(c2)OCCO3)cc1	0	0	?	?	?
COc1ccc(Cl)cc1NCC(=O)Nc1ccc(OC)c(S(=O)(=O)N2CCCCC2)c1	0	0	-	-	?
COCCNc1c(-c2cc3ccc(C)c(C)c3[nH]c2=O)nc2ccccn12	0	0	?	5µM	0
COC(=O)c1c(-c2ccc(Cl)cc2)noc1N1CCN(c2cccc(OC)c2)CC1	-72	?	-	0	-
O=C(CCOc1ccccc1)Nc1ccccc1[N+](=O)[O-]	0	0	0	0	0
CC(C)Cn1c(N)c(C(=O)COC(=O)CC23CC4CC(CC(C4)C2)C3)c(=O)n(C)c1=O	-67	13µM	8.9µM	1.8µM	6.3µM
CO/N=C1\CN(c2nc3c(cc2F)c(=O)c(C(=O)O)cn3C2CC2)CC1CN (stereo not given)	-	0	-	-	-
O=C(CCCc1ccccc1)Nc1ccc2c(c1)OCCO2	0	0	?	8.9µM	0
COc1ccc(CCNC(=O)c2ccc3c(c2)N(Cc2ccccc2C)C(=O)c2ccccc2S3)cc1OC	-79	0	-	?	-
CCOc1ccc(OCC)c(NC(=O)C2CCCN(S(=O)(=O)c3cc(Br)cc4c3N(C(=O)CC)CC4)C2)c1 (stereo not given)	0	?	0	0	-
O=C(Nc1ccccc1F)c1cccc(C(=O)Nc2ccccc2F)c1	0	0	?	0	0
Cc1ccc(CNC(=O)C2CCN(c3nc4ccccc4n(C)c3=O)CC2)cc1	0	0	0	0	-
O=C(Oc1c(-c2ccccc2)c(=O)n2c3c(cccc13)CC2)c1ccccc1	0	0	?	0	0
Cc1ccccc1CN1[C@H](C)[C@@H](c2ccccc2)Oc2c(Cl)cccc2S1(=O)=O	-	-	-	0	-
O=S(=O)(c1ccc(Br)s1)N1CCN(c2ccnc3cc(Cl)ccc23)CC1	-72	?	?	0	?
COc1ccc(CN(C2CCCC2)S(=O)(=O)c2ccc(-n3cnnn3)cc2)cc1	0	0	?	0	?
CC1Cc2ccccc2N1C(=O)COC(=O)c1cccc(Br)c1 (stereo not given)	0	0	-	-	0
Cc1cc(C(=O)Nc2ccc(Cl)cc2)c2ccccc2n1	0	0	0	0	0
CCOc1ccc(-c2nc(C#N)c(NCc3ccco3)o2)cc1	0	0	0	0	?
NS(=O)(=O)c1ccc(N=Nc2c(O)[nH]c3ccc(C(=O)NCCc4cnc[nH]4)cc23)cc1	-	-	-	5µM	-
CCn1ccc2cc(S(=O)(=O)N3CCC(C(=O)NCCOC)CC3)ccc21	0	0	-	0	-
CSc1ncc(Cl)c(C(=O)Nc2cc(C(F)(F)F)ccc2Cl)n1	0	0	0	0	-
CC(C)CCNc1nc(N)c([N+](=O)[O-])c(N2CCCCCC2)n1	-93.7	?	-	-	?
SMILES	HCMV antiviral	FMDV inh	MARV entry inh	LASV entry inh	HCV inh
COC(=O)c1ccc(NC(=O)CCc2nnc3ccc(NCc4ccco4)nn23)cc1	+	0	0	0	0
Cc1nn(C)c(Cl)c1C(=O)NCC(=O)Nc1ccc(C(C)C)cc1	0	0	0	0	0
CCc1nc(N)nc(N)c1-c1ccc(Cl)cc1	-99	0	?	3.3µM	?
COc1c(CC=C(C)C)cc(C2CC(=O)c3c(O)cc(O)cc3O2)cc1CC=C(C)C (stereo not given)	-69	?	-	-	?
CN(C)CCNC(=O)COc1ccc(C23CC4CC(CC(C4)C2)C3)cc1	-68	0	4µM	?	11µM
Cc1ccc(CN2CCSc3ccc(C(=O)NCc4cccnc4)cc32)cc1	0	0	-	-	25µM
CSc1ccc(-c2nc3cc(C)ccn3c2Nc2ccc(C)cc2)cc1	0	0	0	0	-
Cc1ccc(C)c(NC(=O)Cn2cc(C(=O)C3CCCCC3)c3ccccc32)c1	0	0	?	?	-
O=C(c1ccc(F)cc1)c1ccc(N2CCCCC2)cc1	0	0	-	-	?
